This note sets out measurements from PubChem BioAssay.

Assay [1] in a line: P. berghei load reduction in hepatocytes – cell-based, HepG2, luciferase luminescence, HepG2 viability, primary screen (AID 624349).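 Further: 100% = mean of DMSO negative control wells on the same plate.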 As to conditions: P. berghei liver stage in HepG2, luciferase luminescence, concentration not given here; parasite load remaining: stronger effect = lower value; viability: measured here: HepG2 viability without parasites.
The nature of assay [2]: Wnt pathway potentiators raising nuclear beta-catenin – imaging, WNT3A-conditioned medium, mouse C2C12, NPC library, primary screen (AID 1117326; in the data active means nuclear beta-catenin stimulation mostly above about 4.2%, no sharp cut-off; inactive means mostly below about 10%). The settings on record: stronger effect = higher value.
Assay [3] in a line: stimulators of insulin release from INS-1E, primary screen, cell-based, 5 mM glucose, NPC library (AID 1117329;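 active means compound raises insulin release from rat beta cells at 5 mM glucose, no numeric limit stated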). The settings on record: rat INS-1E insulin secretion, at 10 µM, stronger effect = higher value.
Assay [4] is described as follows: growth inhibition of GSK3B-pretreated HCT116 cells – cell-based, CellTiter-Glo, 0.2 to 20 µM (AID 1117336;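 active means compounds lowering colon cancer cell viability after pretreatment blocking the GSK3B kinase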). The settings on record: HCT116 viability after GSK3B inhibitor, at 20 µM, stronger effect = higher value.
Assay [5] is described as follows: inhibition of endothelial tube formation, primary screen, imaging, VEGF stimulated, CD31 staining, tube area, NPC library (AID 1117340;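 active means compound that reduces growth-factor-driven endothelial tube area in a mixed cell culture, no cutoff stated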). The settings on record: VEGF-stimulated ADSC/ECFC co-culture, at 10 µM, stronger effect = higher value.
The nature of assay [6]: GLP1 release stimulators, primary, NCI-H716, NPC library (AID 1117341;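 active means compound raises GLP1 secretion from the human gut endocrine cells, with no numeric limit stated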). As to conditions: NCI-H716 cells, at 10 µM, stronger effect = higher value.
Assay [7] in a line: HCT116 colon cancer cell growth inhibition, primary screen, CellTiter-Glo luminescence, NPC library (AID 1117342;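 active means compounds that lower survival of HCT116 colon cancer cells in the luminescence readout, no numeric limit stated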). As to conditions: at 20 µM (top of the series). Background: ATP-based viability assays read luminescence as a measure of living cells.
Assay [8] can be described thus: reduced SW480 viability measured with CellTiter-Glo, NPC library, primary (AID 1117343;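 active means compounds that lower viability of the colon cancer cells in the luminescence readout, with no numeric limit stated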). The settings on record: CellTiter-Glo luminescence; at 20 µM (top of the series) unless noted.
The nature of assay [9]: NPC library primary testing for decreased DLD-1 cell viability via CellTiter-Glo (AID 1117346;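 active means compounds that lower survival of DLD-1 colon cancer cells in the luminescence readout, no cutoff given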). The settings on record: DLD-1 viability, CellTiter-Glo luminescence; at 20 µM (top of the series).
Assay [10] has as its system Aerobactin synthetase IucA (Klebsiella pneumoniae). Nature of the assay: inhibition of K. pneumoniae IucA enzyme – biochemical, Tocris library, absorbance (AID 1345561; call rule not given here;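 further: 100% = enzyme without compound and 0% = no enzyme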). The settings on record: purified IucA enzyme assay, absorbance (OD) read-out; stronger effect = lower value;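 tested at 8 µM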.
Assay [11] in a line: viability loss in pontine glioma line – cell-based, SU-DIPG-XVII, MIPE5.0, CellTiter-Glo, qHTS, dose response (AID 1347060; cut-off not given, nearly all actives have AC50 up to about 26 µM;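 further: cells exposed to compound for 48 hours before viability readout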). As to conditions: CellTiter-Glo ATP luminescence.
The nature of assay [12]: viability loss in pontine glioma line – cell-based, SU-DIPG-XIII, MIPE4.0, CellTiter-Glo, qHTS, dose response (AID 1347061; cut-off not given, nearly all actives have AC50 up to about 37 µM;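 further: cells exposed to compound for 48 hours before readout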). As to conditions: CellTiter-Glo ATP luminescence.
A short description of assay [13]: growth inhibition of DIPG cells – cell-based, MIPE4.0 library, CellTiter-Glo luminescence, qHTS (AID 1347066; cut-off not given, nearly all actives have AC50 up to about 30 µM;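 further: cells exposed to compound for 48 hours before readout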). The settings on record: SU-DIPG-VI viability, CellTiter-Glo ATP luminescence.
The nature of assay [14]: growth inhibition of DIPG cells – cell-based, MIPE5.0 library, qHTS (AID 1347068; cut-off not given, nearly all actives have IC50 up to about 30 µM). The settings on record: SU-DIPG-XXV viability. Background: qHTS replaces the single test concentration by a dilution series.
Assay [15] in a line: MELAS cybrid and Rieske KO viability enhancers – cell-based, MELAS cybrids, Rieske KO mouse fibroblasts, CellTiter-Glo, primary screen (AID 1508586;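 active means mean z-score across replicates of 1.96 or higher in either the MELAS or the Rieske mutant cell line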;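 further: z relative to plate mean and SD of compound and empty wells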). As to conditions: low glucose.
Assay [16] can be described thus: galactose survival enhancers in mitochondrial complex I cybrids – cell-based, galactose medium, ATP luminescence, primary screen (AID 1645843;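 active means z-score of at least 1.8 in each of two replicates, scored against plate mean and spread of sample wells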;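 further: positive z means more ATP and so rescue of galactose-driven cybrid death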). As to conditions: complex I mutant cybrid cells, 72 h, stronger effect = higher value.
Assay [17] is described as follows: EMT-state selective cytotoxicity in co-culture – imaging, PC-3E GFP, TEM4-18 mCherry, primary screen (AID 1345086;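 active means compounds killing one labelled cell type while sparing the other, by normalised counts and ratio limits, not self-fluorescent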;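 on all read-outs here: cells exposed to compound for 72 h before imaging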;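 on red/green cell ratio (normalised): normalised mesenchymal count divided by normalised epithelial count so high means epithelial killing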). As to conditions: PC-3E GFP / TEM4-18 mCherry co-culture, imaging cell counts, at 1 µM; for red/green cell ratio (normalised): actives lie on both sides, counts scaled to control wells, 1 = unselective.
The target of assay [18] is NAD(+) hydrolase SARM1 (Homo sapiens) (UniProt Q6SZW1). Nature of the assay: blocking NAD cleavage by SARM1 SAM-TIR – cell lysate, NAD-Glo luminescence (AID 1508614;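 active means compound whose remaining NAD level is above about 45 nM, limit read from the data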). As to conditions: SAM-TIR HEK293T lysate NADase, at 1 µM, stronger effect = higher value.
Assay [19] can be described thus: viability loss with induced miR-34 in A549 – imaging, A549 dox-inducible miR-34, nuclei and caspase counts, primary screen (AID 1347080;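 active means compounds whose cell count with miR-34 switched on is under 0.7 times the count with it off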). As to conditions: A549 miR-34 inducible, Hoechst nuclei count, 48 h.
[20] abbreviates: MELAS cybrid survival, CellTiter-Glo 48 h, stronger effect = higher value.
[21] abbreviates: Rieske KO mouse fibroblast survival, CellTiter-Glo 72 h.
The mark [22] stands for this setting: measured here: epithelial PC-3E GFP cell survival.
[23] abbreviates: measured here: mesenchymal TEM4-18 mCherry cell survival.
Setting [24] is: stronger effect = lower value, cell number ratio, induced over uninduced.
Setting [25] is: measured here: relative caspase fold change +Dox/-Dox.
Where [26] appears, read: measured here: total cells with miR-34 induction, stronger effect = lower value.
Setting [27] is: measured here: total cells without miR-34 induction.

Where “and” joins values, the source holds several entries; their conditions need not be identical. Equal entries are not always repeated. Inconclusive results are not listed. Calls of active or inactive are those of the source. Unless noted, no stated cut-off is given here; in the data, active means parasite load remaining mostly below about 12% (no sharp cut-off); inactive means mostly above about 10%.

Chain of NAD(+) hydrolase SARM1 (Homo sapiens) (Q6SZW1 whole entry, looked up): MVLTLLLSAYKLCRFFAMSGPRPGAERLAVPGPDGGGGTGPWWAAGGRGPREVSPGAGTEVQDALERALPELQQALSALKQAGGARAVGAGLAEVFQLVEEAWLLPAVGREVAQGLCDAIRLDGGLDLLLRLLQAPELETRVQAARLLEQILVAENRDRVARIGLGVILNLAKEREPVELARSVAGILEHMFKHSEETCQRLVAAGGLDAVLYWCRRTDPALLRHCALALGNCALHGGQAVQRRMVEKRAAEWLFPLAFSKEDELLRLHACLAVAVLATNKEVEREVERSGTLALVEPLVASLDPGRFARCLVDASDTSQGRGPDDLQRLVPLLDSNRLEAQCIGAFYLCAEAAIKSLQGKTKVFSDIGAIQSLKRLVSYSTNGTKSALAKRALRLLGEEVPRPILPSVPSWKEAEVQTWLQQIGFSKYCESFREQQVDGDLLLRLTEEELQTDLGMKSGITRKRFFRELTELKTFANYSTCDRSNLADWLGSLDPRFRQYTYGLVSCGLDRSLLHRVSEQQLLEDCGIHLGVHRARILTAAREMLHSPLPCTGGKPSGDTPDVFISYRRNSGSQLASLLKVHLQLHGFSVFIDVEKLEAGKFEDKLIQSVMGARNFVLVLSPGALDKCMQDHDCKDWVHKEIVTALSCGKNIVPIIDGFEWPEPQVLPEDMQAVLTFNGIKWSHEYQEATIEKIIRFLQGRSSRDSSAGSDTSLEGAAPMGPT

One may read the viability as a read-out of living cells in per cent, often relative to untreated cells. The term remaining activity denotes the activity still measured, relative to the control. A word on the AC50: it is the midpoint of the concentration-response curve, whichever way the signal moves. For the compound `CC1=C(/C=C/C(C)=C/C=C/C(C)=C/C(=O)Nc2ccc(O)cc2)C(C)(C)CCC1`, the parasite load remaining in assay [1] is 39.4% (inactive). Also, the viability in assay [1] came out at 108%. Moreover, the nuclear beta-catenin stimulation in [2] (at 10 µM) was 21.3% (inactive); in [2] (stimulation, at 2 µM) it was 39.9%. The insulin secretion stimulation in [3] was 2.3% (inactive). The viability decrease in assay [4] was 98.8% (active). Besides, the tube area decrease in [5] was 110% (active). For the same compound, in assay [6], the GLP1 secretion stimulation was 2.4% (inactive). Besides, the inhibition of viability in assay [7] was 90.4% (active). Further, the values for the viability decrease (inhibition) in assay [8] and in assay [9] were 118% (active) and 94.3% (active), respectively. For the same compound, the remaining activity in assay [10] was 97.3% (inactive). Also, the figures for the AC50 in assay [11], in assay [12] and in assay [13] were 20.9 µM (active), 34 µM (active) and 9.59 µM (active), respectively. In addition, the compound was classed as inactive in assay [14]. The z-score was 0.416 (inactive) in assay [15] (setting [20]); 0.408 in assay [15] (setting [21]); -0.95 (inactive) and -0.72 (inactive) and -2.12 (inactive) in assay [16].

As to `CC(O)(P(=O)(O)O)P(=O)(O)O`, the parasite load remaining in assay [1] is 84.2% (inactive) and 72.4% (inactive) and 27.7% (inactive). Moreover, the viability in assay [1] is 97.4% and 110% and 90%. Besides, the nuclear beta-catenin stimulation in assay [2] (at 10 µM) is 3.1% (inactive); in [2] (stimulation, at 2 µM), 1.7%. For the same compound, the insulin secretion stimulation in [3] is 0.9% (inactive). In addition, the viability decrease in [4] was 12.5% (inactive). In addition, in assay [5], the tube area decrease was 8.2% (inactive). Also, the GLP1 secretion stimulation in assay [6] was 1.6% (inactive). For the same compound, the inhibition of viability in assay [7] is 9.4% (inactive). The figures for the viability decrease (inhibition) in assay [8] and in assay [9] were 2.7% (inactive) and 9.1% (inactive), respectively. In assay [17], the red/green cell ratio (normalised) was 0.95 (inactive). Further, the normalised cell number in [17] (setting [22]) was found to be 1.05; in assay [17] (setting [23]), 1. In addition, the z-score in assay [15] (setting [20]) was -0.62 (inactive) and 0.631 (inactive); in assay [15] (setting [21]), -0.885 and -0.197; in [16], -2.15 (inactive) and 0.43 (inactive). The remaining NAD in assay [18] was 10 nM (inactive).

With `CCCCCCCCCCOc1cc2c(=O)c(C(=O)OCC)c[nH]c2cc1OCC`, in [1], the parasite load remaining is 0.015% (active). Further, the viability in assay [1] is 101%. Moreover, the nuclear beta-catenin stimulation is -2.3% (inactive) in assay [2] (at 10 µM) and -0.1% in assay [2] (stimulation, at 2 µM). Further, the insulin secretion stimulation in assay [3] is -0.4% (inactive). Also, the viability decrease in assay [4] is -29.2% (inactive). Also, in assay [5], the tube area decrease is -2% (inactive). For the same compound, the GLP1 secretion stimulation in assay [6] is 1.3% (inactive). For the same compound, in assay [7], the inhibition of viability is -5.6% (inactive). Besides, the viability decrease (inhibition) in assay [8] is -212% (inactive); in assay [9], -42% (inactive). The red/green cell ratio (normalised) in assay [17] was 1 (inactive). Besides, the normalised cell number in assay [17] (setting [22]) and in assay [17] (setting [23]) was 0.98 in each case. The figures for the fold change in assay [19] (setting [24]) and in assay [19] (setting [25]) were 0.938 (inactive) and 1.91, respectively. For the same compound, the cell count in [19] (setting [26]) is 11200; in [19] (setting [27]), 11900. For the same compound, in assay [18], the remaining NAD was 10 nM (inactive).

For `NC(=O)CCCCC1CCSS1` (stereo not given), the nuclear beta-catenin stimulation in assay [2] (at 10 µM) is -0.8% (inactive); in assay [2] (stimulation, at 2 µM), 2.1%. In assay [3], the insulin secretion stimulation is -0.6% (inactive). Also, the viability decrease in [4] was -164% (inactive). Further, in [5], the tube area decrease is 18% (inactive). The GLP1 secretion stimulation in assay [6] is -0.8% (inactive). Besides, in [7], the inhibition of viability was -10.3% (inactive). In addition, the viability decrease (inhibition) in [8] was -43.7% (inactive); in assay [9], -25.4% (inactive). In addition, the red/green cell ratio (normalised) in [17] was 1.02 (inactive). Also, the normalised cell number in assay [17] (setting [22]) is 0.81; in assay [17] (setting [23]), 0.82. Also, the results for the fold change in [19] (setting [24]) and in assay [19] (setting [25]) were 0.89 (inactive) and 1.01, respectively. Besides, the cell count in [19] (setting [26]) is 8370; in assay [19] (setting [27]) it was 9400. Besides, in assay [18], the remaining NAD was 10 nM (inactive).

For the compound `NS(=O)(=O)c1ccc(C(=O)O)cc1`, the nuclear beta-catenin stimulation was 1.5% (inactive) in assay [2] (at 10 µM) and 1.6% in [2] (stimulation, at 2 µM). In addition, in [3], the insulin secretion stimulation was -0.4% (inactive). Besides, the viability decrease in assay [4] was 15.4% (inactive). Further, the tube area decrease in [5] is -32.8% (inactive). Further, the GLP1 secretion stimulation in assay [6] is 2.9% (inactive). In addition, in [7], the inhibition of viability is -10.4% (inactive). Also, the viability decrease (inhibition) in assay [8] was 21.5% (inactive); in [9], 3.9% (inactive). Further, the red/green cell ratio (normalised) in assay [17] is 0.82 (inactive). Further, the normalised cell number in [17] (setting [22]) stood at 1.25; in assay [17] (setting [23]) it was 1.03. For the same compound, the fold change in [19] (setting [24]) was 0.907 (inactive); in assay [19] (setting [25]) it was 1.07. The cell count in assay [19] (setting [26]) turned out to be 8630; in assay [19] (setting [27]), 9520. In addition, in assay [18], the remaining NAD is 10 nM (inactive).
